According to PubChem BioAssay AID686978 (National Center for Advancing Translational Sciences (NCATS), 2013):
Among all 420,000 compounds or so, about 64,000 (15%) were called active. Not shown: some 27% with an inconclusive outcome. The list is a sample of the results. A number with no mark means an inactive call. The call rests on the fitted dose curve; in most records, active means well fitted inhibition curve with a large enough effect; inconclusive means small, poorly fitted or top-dose-only effect; inactive means flat fitted curve, though single readings scatter.

Experiment: qHTS for Inhibitors of human tyrosyl-DNA phosphodiesterase 1 (TDP1): qHTS in cells in absence of CPT; further: nearly all actives have a fitted effect of over 55% in size
Settings: DT40 Tdp1-/- hTDP1 cells, no CPT, ATP luminescence, 48 h; activity change, negative = growth inhibition: at 46.2 µM (top of the series)
Procedure, shortened: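 Growth kinetics read by CellTiter-Glo luminescence after ≥48 hr at 37 °C. Cells: DT40 Tdp1-/- stably carrying human TDP1, 400 per well, compound exposure in the absence of CPT (DMSO vehicle).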
On the % scale 0 is the no-effect control and ±100 the full control effect; potency means the concentration at half of the fitted maximal effect.

Compound | activity change, negative = growth inhibition [%] | Potency
O=C(/C=C/c1ccco1)NC(=S)Nc1ccccc1Br | -12.9 | 
O=C(O)CCn1c(SCc2cc(=O)n3ccccc3n2)nc2ccsc2c1=O | -2.92 | 
COC(=O)C[n+]1cccc2ccccc21 | -21.6 | 
COc1ccc(CC(NC(C)=O)C(=O)NC2CCN(C(=O)c3ccc(Cl)cc3)CC2)cc1 (configuration not stated) | -5.27 | 
Nc1c(-c2ccccc2)nnn1Cc1ccccc1 | -3.82 | 
Nc1nonc1-n1nnc(C(=O)N/N=C\c2ccncc2)c1CN1CCCCC1 | -5.18 | 
CCC(Sc1nnc(-c2ccc(OC)cc2)c(-c2ccc(OC)cc2)n1)C(=O)NC1CCCCC1 (configuration not stated) |  | 13 µM (active)
COc1ccc(N2C(=O)C3CCCN3C2c2cc(OC)c(OC)cc2OC)cc1 (configuration not stated) |  | inactive
COc1cc(CCC(=O)OCC(=O)Nc2cccc(S(N)(=O)=O)c2)cc(OC)c1OC | -0.764 | 
Cc1ccc(S(=O)(=O)N(Cc2cccc([N+](=O)[O-])c2)C(=O)N2CCN(C)CC2)cc1 | -4.4 | 
O=S(=O)([N-]c1nc2ccccc2nc1-[n+]1ccc(Cc2ccccc2)cc1)c1ccc(Br)s1 |  | 14.6 µM (active)
CCOC(=O)c1cnn(Cc2ccccc2Cl)c1N | -12.2 | 
CCOC(=O)/C(N=Nc1cc(C(=O)O)cc(C(=O)O)c1)=C(\O)CCl | 0.226 | 
COc1ccc(NC(=O)C(=O)NCC(=O)Nc2cccc(C(F)(F)F)c2)cc1 | 10 | 
CCC(=O)Nc1c(C)n[nH]c1C | -10 | 
CN(C)C(=O)c1nc2ccc(Cl)cn2c1CN1CCN(c2ncccn2)CC1 | -20.4 | 
C#CC(CCN1CCCCC1)(OC)c1ccccc1 (configuration not stated) | -0.836 | 
CCSc1nc(O)c(C(c2cccc(OC)c2)c2c(O)nc(SCC)[nH]c2=O)c(=O)[nH]1 | -1.04 | 
Cc1cccc2cc(CN(Cc3ccc4c(c3)OCO4)Cc3nnnn3C3CCCC3)c(=O)[nH]c12 |  | 16.4 µM (active)
CC1CC(C)CN(CCCNC(=O)c2csc3c2CCCCC3)C1 (configuration not stated) | -2.49 | 
C/C(Cc1ccccc1)=N\NC(=O)CNC(=O)c1ccc2c(c1)OCCO2 | -18 | 
COc1ccc(-c2noc(CSc3ccc(C)cc3)n2)cc1 | -33.9 | 

Compound | activity change, negative = growth inhibition [%] | Potency
COC(=O)c1ccc(CN(c2ccccc2OC)S(=O)(=O)c2cccs2)o1 |  | 23.1 µM (active)
Cc1ccc(C(NC(=O)N2CCCC2)C(Cl)(Cl)Cl)cc1F (configuration not stated) |  | 20.6 µM (active)
O=C(CN1C(=O)NC2(CCCCC2)C1=O)N1CCN(C(=O)c2cccs2)CC1 | -3.5 | 
CCCNC(=O)C(=O)Nc1cc2c3c(c1)CCC(=O)N3CCC2 | 4.33 | 
CCOC(=O)c1sc2nc(CSCC(=O)OCc3ccc(C(=O)OC)o3)[nH]c(=O)c2c1C | -10.1 | 
Cc1csc(CN(C)C(=O)CC2C(=O)NCCN2CC(C)(C)C)n1 (configuration not stated) | 10.7 | 
COc1ccc(-c2csc(Nc3ccc(O)cc3)n2)cc1 |  | 6.51 µM (active)
COC(=O)C1CCN(C(=O)NC2CC(=O)N(c3ccc4c(c3)OCCO4)C2)CC1 (configuration not stated) | 0.284 | 
FC(F)(F)c1ccc(-n2cn[nH]c2=S)cc1 | -10.5 | 
CCOC(=O)CSc1nnc(CNc2ccc(F)cc2)o1 | -5.09 | 
O=C(CSc1nc2ccccc2nc1Cc1ccccc1)N1CCCCC1 |  | 18.4 µM (active)
CCOC(=O)c1cc(NC(=O)c2cccnc2)ccn1 | 1.41 | 
CC(=O)N1C[C@@H](CO)[C@@H](N(C)C(=O)c2ccco2)C[C@H]1c1ccccc1 | -1.14 | 
Cc1cccc(OCCNC(=S)NC(=O)c2cccnc2)c1 | -8.96 | 
CC1Cc2ccccc2N1CC(=O)Nc1ccc(S(N)(=O)=O)cc1 (configuration not stated) | -10.1 | 
Cc1c(Nc2nc3ccccc3nc2NS(=O)(=O)c2cccs2)c(=O)n(-c2ccccc2)n1C | -8.76 | 
Cc1cc(C)c(C#N)c(SCC(=O)NN2CC(=O)N(c3ccccc3F)CC2=O)n1 | -21.5 | 
CCCc1nc2c([nH]1)C(c1cccnc1)C(C#N)=C(N)O2 (configuration not stated) | -10.3 | 
CN1C(=O)c2ccccc2C(C(=O)NCCCN2CCCC2)C1c1c[nH]c2ccccc12 (configuration not stated) |  | inactive
O=C(CSc1nncn1-c1cccnc1)N1CCOCC1 | -2.75 | 
Cc1ccc2nc(S(=O)(=O)O)[nH]c2c1 | 4.87 | 
CCC1(C)N(O)C(C)(C)C(c2ccc(OC)cc2)=[N+]1[O-] (configuration not stated) | -0.459 | 

Compound | activity change, negative = growth inhibition [%] | Potency
O=C(c1cccnc1NCc1ccccc1)N1CCOCC1 | -11.3 | 
Cc1ccc(NC(=O)CSc2nc3ccccc3c3nc(CCn4cncc4C)nn23)cc1F |  | 20.6 µM (active)
O=C(O)C1CCCN1S(=O)(=O)c1ccc(Br)cc1 (configuration not stated) | 2.25 | 
COc1cccc(NC(=O)N(Cc2cn(C)c3ccccc23)C2CCCCCC2)c1 |  | 5.8 µM (active)
O=C(Cn1cnc2ccccc21)Nc1ccccc1-c1ccccc1 |  | 2.31 µM (active)
CC(C)C(=O)NC(NC(=S)NC1CCS(=O)(=O)C1)C(Cl)(Cl)Cl (configuration not stated) | -0.69 | 
c1ccc2c(C[n+]3csc4ccccc43)cccc2c1 |  | 0.82 µM (active)
CN(C(=O)c1cccc(NC(=O)Cc2ccc(NC(=O)C3CCCN(C(=O)C4CC4)C3)cc2)c1)C1CC1 (configuration not stated) | 0.0642 | 
COc1ccc(OC)c(NC(=O)CC(Cc2ccccc2OC)C(=O)O)c1 (configuration not stated) |  | 11.2 µM (active)
CC(=O)c1ccc(NC(=O)CSc2c(C(C)C)cnc3c2c(=O)n(C)c(=O)n3C)cc1 |  | 14.6 µM (active)
CC(=O)N1CCC(C(=O)OCc2ccc(Cl)cc2)(c2ccccc2)CC1 |  | 11.6 µM (active)
O=C(O)CCC(=O)NCc1ccc(C(=O)O)cc1 | -29.7 | 
CC(C)Cn1c(=O)c2ccccc2n2c(CCC(=O)NCc3ccccn3)nnc12 | 13.4 | 
Cc1cc(S(=O)(=O)NC2CCCC2)ccc1-n1cnnn1 | -3.77 | 
CS(=O)(=O)Nc1ccccc1N=C(c1ccccc1)c1ccccc1 | -23.1 | 
O=C(Nc1ccc2c(c1)OCO2)c1ccc(N2C(=O)c3ccccc3C2=O)cc1 | -6.15 | 
NNc1nnc(NN)c2ccccc12 | -1.45 | 
COc1ccc(N2C(=O)CC(SC(C)C)C2=O)cc1 (configuration not stated) | 9.41 | 
O=C(O)c1ccccc1CSc1nc2ccccc2s1 | -19.5 | 
Cc1ccc2nc(-c3ccc(Br)cc3)cn2c1 | 2.36 | 
CCCC(=O)Nc1ncnc2c1ncn2[C@@H]1O[C@@H]2OP(=O)(O)OC[C@H]2[C@H]1OC(=O)CCC | -3.54 | 
CC1(C)CN(c2ccc(-c3ccnc4ncnn34)cc2)C1=O | -20.8 | 

Compound | activity change, negative = growth inhibition [%] | Potency
Cc1cnc(C(=O)OCC(=O)NCCCc2ccccc2)cn1 | -4.9 | 
Cc1ccc(C(=O)OCC(=O)N2CCCCCC2)cc1S(=O)(=O)N1CCOCC1 | 4.19 | 
O=P(c1ccc2c(c1)OCCO2)(N1CCOCC1)N1CCOCC1 | -2.59 | 
CCOc1ccc2[nH]c(=O)c(C(c3nnnn3CCOC)N3CCOCC3)cc2c1 (configuration not stated) | 5.67 | 
Cc1ncn(C23CC4CC(CC(O)(C4)C2)C3)n1 | 11.2 | 
Nc1nc2[nH]c(=O)c(=O)[nH]c2c(=O)[nH]1 | 15.7 | 
Cc1c(C(=O)NCC2CC2)sc(=O)n1Cc1cccc(F)c1 | -6 | 
Cc1ccc(NC(=O)c2ccc(Oc3ncccn3)cc2)cc1 | -14 | 
FC(F)Oc1ccccc1C1CC(c2ccc(Br)s2)Nc2ncnn21 (configuration not stated) |  | 16.4 µM (active)
CCOC(=O)N1CCN(S(=O)(=O)c2ccc(OC)cc2)CC1 | -11.3 | 
Cc1cc(-c2ccc(C)c(S(=O)(=O)N3c4ccccc4CC3C)c2)on1 (configuration not stated) |  | 23.1 µM (active)
O=S(=O)(c1cnccc1N1CCN(/N=C/c2ccc(Br)cc2)CC1)N1CCCCC1 |  | 18.4 µM (active)
CCc1ccc(-c2nnn(Cc3nn[nH]n3)n2)cc1 | -0.357 | 
C/C=C/NNC(=O)Cc1ccc(OC)cc1 |  | 5.62 µM (active)
OCCN1CCN(c2nnc(-c3ccccc3)c3ccccc23)CC1 | 9.89 | 
COc1ccc(N(CC(=O)NCCSCc2cccc(Cl)c2)S(C)(=O)=O)cc1 | -10.8 | 
Cc1c(Cl)cccc1NC(=O)NCCCN1CCCC1=O | 19.6 | 
Cc1ccc(NC(=S)NCc2ccccc2Cl)c(C)c1 |  | 20.6 µM (active)
COc1ccccc1OCCNC(=O)CCNC(=O)c1ccccc1Cl | 4.86 | 
O=C(CSc1nc(-c2cccc(F)c2)[nH]c1-c1ccccc1)Nc1ccc2c(c1)OCO2 |  | 10.3 µM (active)
CC(C(=O)Nc1ccccc1-c1ccccc1)N1CCOCC1 (configuration not stated) | -21.9 | 
COc1cccc(NC(=O)C2CCCN2C(=O)OCc2ccccc2)c1 (configuration not stated) | -24.9 | 

Compound | activity change, negative = growth inhibition [%] | Potency
COCCc1nn2c(=O)cc(COC(=O)c3cc(OC)c(OC)c(OC)c3)nc2s1 | -13.2 | 
COc1ccccc1C1SCCN1C(=O)c1ccc([N+](=O)[O-])cc1 (configuration not stated) | 4.74 | 
Cc1ccc(NC(=O)c2csc3c2CCCC3)cc1 | -10.6 | 
c1ccc(CCc2ccccn2)cc1 | -2.35 | 
COc1cccc(C(=O)NCC(=O)OCc2cc(=O)n3ccsc3n2)c1 | -1.07 | 
CCOC(=O)C1CCN(C(=O)Nc2ccc(C)c(Cl)c2)CC1 | -18.4 | 
COC(=O)[C@@H]1CC(O)CN1C(=O)C12CC3CC(CC(C3)C1)C2 (some centres not stated) | -4.84 | 
CCOC(=O)c1c(C)oc2cc(Br)c(OCC(N)=O)cc12 | 0.351 | 
O=C(CCN1CCc2ccccc2C(O)(c2ccccc2)C1)c1ccc2c(c1)OCCO2 (configuration not stated) |  | 2.91 µM (active)
CC(C)(C)NC(=O)COC(=O)c1cc(Cl)ccc1[N+](=O)[O-] | -16.1 | 
Cc1ccc(S(=O)(=O)N(CC(O)CN2CCCCC2)c2cccc([N+](=O)[O-])c2)cc1 (configuration not stated) | -4.84 | 
Cc1ccc2c(c1)C(O)(CC(=O)c1cccc(-n3cccc3)c1)C(=O)N2 (configuration not stated) | 10.3 | 
CC(=O)Nc1ccc(Sc2ccccc2C(=O)N2CCCC2)cn1 | -18.6 | 
Cc1ccccc1OS(=O)(=O)c1cccc([N+](=O)[O-])c1 | -27.5 | 
CCOC(=O)C1(Cc2cccc(OC)c2)CCN(Cc2csc(C(C)=O)c2)CC1 |  | 13 µM (active)
Cc1cc(-c2ccc(/C=N/n3cnnc3)o2)c([N+](=O)[O-])cc1C | -27.1 | 
Cc1ccc(-n2ncc(C(=O)NC3CC3)c2C2CCN(C(=O)OC(C)(C)C)CC2)c(C)c1 | -18.3 | 
COc1ccc(/C=N/Nc2nc3ccccc3c(=O)[nH]2)cc1 | -29 | 
O=c1c2ccccc2nc2n1C(CSCc1cccc(C(F)(F)F)c1)CS2 (configuration not stated) |  | 3.66 µM (active)
